Test results reported in PubChem BioAssay (EPA / NIEHS).
Records with an inconclusive call do not appear. Activity calls are given as the source filed them. How the source made its calls, unless noted: active means hit-call score of the fitted dose curve at least 0.9, where 1 is the maximum; inconclusive means response in the unintended direction; inactive means score below 0.9.

Columns and labels:
[1] = TOX21_p53_BLA_p2_viability: Viability Assessment in the Tox21 HCT-116 p53 Agonism Beta-lactamase Assay, Phase 2 (AID 2283591);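 further: compound exposure lasted 16 h at 37 °C; actives lower the ATP signal meaning cytotoxicity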
Outline: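 Cytotoxicity readout: CellTiter-Glo ATP luminescence, 30 min at room temperature, after the beta-lactamase read. Cells were HCT116 exposed 16 h at 37C to compounds pin-transferred at 217-fold dilution from DMSO stocks.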

[2] = target: Cellular tumor antigen p53 (Homo sapiens) (UniProt P04637); assay: TOX21_p53_BLA_p2_ratio: Tox21 HCT-116 p53 Agonism Beta-lactamase Assay, Ratio, Phase 2 (AID 2283592)
Chain of Cellular tumor antigen p53 (Homo sapiens) (P04637 whole entry, looked up): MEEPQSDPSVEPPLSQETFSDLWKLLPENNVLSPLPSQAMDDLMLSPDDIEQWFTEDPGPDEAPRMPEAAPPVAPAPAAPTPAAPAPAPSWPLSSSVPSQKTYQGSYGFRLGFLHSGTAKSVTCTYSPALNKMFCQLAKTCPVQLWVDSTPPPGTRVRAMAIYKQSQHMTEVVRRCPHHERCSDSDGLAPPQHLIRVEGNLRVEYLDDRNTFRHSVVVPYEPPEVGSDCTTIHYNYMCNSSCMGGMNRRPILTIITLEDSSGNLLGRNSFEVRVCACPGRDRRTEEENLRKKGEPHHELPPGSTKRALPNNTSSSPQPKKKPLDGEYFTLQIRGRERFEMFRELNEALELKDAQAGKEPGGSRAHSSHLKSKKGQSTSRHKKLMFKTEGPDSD
Outline: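 Ratio endpoint: beta-lactamase cleavage of CCF4-AM, blue (460 nm) over green (530 nm). HCT116 reporter line; 16 h treatment, 37C; substrate 2 h RT.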

[3] = TOX21_p53_BLA_p3_viability: Viability Assessment in the Tox21 HCT-116 p53 Agonism Beta-lactamase Assay, Phase 3 (AID 2283593);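 further: cells exposed to compound for 16 h before reading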
Outline: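 Cellular ATP was quantified by CellTiter-Glo luminescence, read after 30 min at room temperature. Beforehand, HCT116 cells (4000/well) received compound 5 h post-seeding, 217-fold diluted from DMSO, then incubated 16 h at 37C.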

[4] = target: Cellular tumor antigen p53 (Homo sapiens) (UniProt P04637); assay: TOX21_p53_BLA_p3_ratio: Tox21 HCT-116 p53 Agonism Beta-lactamase Assay, Ratio, Phase 3 (AID 2283596)
Outline: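 Cells were seeded at 4000/well, rested 5 h at 37C, then dosed with DMSO compound solutions (217-fold dilution) for 16 h. CCF4-AM substrate was loaded for 2 h at room temperature, and the 460/530 nm emission ratio was fitted for gain of signal versus DMSO.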

[5] = TOX21_p53_BLA_p4_viability: Viability Assessment in the Tox21 HCT-116 p53 Agonism Beta-lactamase Assay, Phase 4 (AID 2283597);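 further: hits lower the luminescence signal meaning cytotoxicity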
Outline: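 Cytotoxicity was inferred from loss of CellTiter-Glo luminescence. HCT116 cells had been dosed with compounds after 5 h plating, incubated 16 h at 37C and 5% CO2, and exposed to the CCF4-AM substrate for 2 h.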

[6] = target: Cellular tumor antigen p53 (Homo sapiens) (UniProt P04637); assay: TOX21_p53_BLA_p5_ratio: Tox21 HCT-116 p53 Agonism Beta-lactamase Assay, Ratio, Phase 5 (AID 2283599)
Outline: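 Beta-lactamase reporter ratio (blue 460 nm over green 530 nm, 405 nm excitation) after 2 h CCF4-AM loading, in HCT-116 cells exposed 16 h at 37 C to compounds pinned at 217-fold dilution. Increases relative to DMSO baseline scored.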

[7] = TOX21_p53_BLA_p5_viability: Viability Assessment in the Tox21 HCT-116 p53 Agonism Beta-lactamase Assay, Phase 5 (AID 2283600)
Outline: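 Luciferase-coupled ATP quantitation of cells treated for 16 h (37C, 5% CO2) with test chemicals delivered in DMSO via a 217-fold dilution; 4000 cells/well; reagent incubated 30 min at room temperature before luminescence reading.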

[8] = target: Cellular tumor antigen p53 (Homo sapiens) (UniProt P04637); assay: TOX21_p53_BLA_p4_ratio: Tox21 HCT-116 p53 Agonism Beta-lactamase Assay, Ratio, Phase 4 (AID 2283601)
Outline: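 Signal is the blue/green (460nm/530nm) ratio of cleaved versus uncleaved CCF4-AM substrate, read after 2 h substrate loading. Cells were HCT116 carrying the p53-responsive beta-lactamase reporter, dosed 16 h at 37C, 5% CO2; CellTiter-Glo measured in parallel.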

[9] = STM_H9_OrnCyssISnorm_ratio: Stemina devTOX quickPredict H9 human embryonic stem cell (hESC)-based Assay for Ornithine (ORN):Cystine (CYSS) Ratio (AID 2283714)
Outline: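 Ratio of internal-standard-normalized ornithine to cystine, measured by UPLC-HRMS in spent media from the last 24 h. H9 cells kept pluripotent, dosed 72 h with daily media and compound renewal; DMSO 0.1% serves as baseline.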

[10] = STM_H9_NormalizedViability: Cytotoxicity Assessment at 120 hours in the Stemina devTOX quickPredict H9 human embryonic stem cell (hESC)-based Assay (AID 2283784)
Outline: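 Viability endpoint: background-corrected CellTiter-Fluor RFU expressed relative to the 0.1% DMSO mean on each plate. Undifferentiated H9 cells were treated with daily re-dosing and media change, and loss of signal was fitted.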

[11] = CCTE_Harrill_HTTr_Viability_MCF7: CCTE's 6-hour Cell Viability Assessment for the High-Throughput Transcriptomics (HTTr) Platform, in MCF-7 cells cultured in DMEM + 10% fetal bovine serum, Harrill Lab (AID 2284010; active means hit-call score of the fitted dose curve at least 0.9, where 1 is the maximum; inactive means score below 0.9)
Outline: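 Propidium iodide exclusion, imaged by high-content analysis, gauged viability after a six-hour exposure across eight concentrations. Cells were MCF-7 grown in DMEM with 10% fetal bovine serum; fits run in both directions against DMSO.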

[12] = CCTE_Harrill_HTTr_Apoptosis_MCF7: CCTE's 6-hour Apoptosis Assessment for the High-Throughput Transcriptomics (HTTr) Platform, in MCF-7 cells cultured in DMEM + 10% fetal bovine serum, Harrill Lab (AID 2284011; active means hit-call score of the fitted dose curve at least 0.9, where 1 is the maximum; inactive means score below 0.9)
Outline: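 MCF-7 cells in DMEM + 10% fetal bovine serum were exposed to chemicals for 6 hours over an eight-point dilution series. Caspase-3/7 activation was imaged by high content imaging with CellEvent Caspase 3/7 Green; bidirectional fitting used DMSO as baseline.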

[13] = CCTE_Harrill_HTTr_CellCount_MCF7: CCTE's Cell Proliferation Assessment for the High-Throughput Transcriptomics (HTTr) Platform, Harrill Lab (AID 2284012);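 further: cells exposed to compound for six hours; intended direction is loss of nuclei count meaning fewer cells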
Outline: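 Cell count from high-content imaging of Hoechst-labeled nuclei serves as viability/growth readout. Chemicals were applied to MCF-7 cells in eight concentrations for six hours, with fitting in both directions relative to DMSO.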

[14] = CCTE_Shafer_MEA_dev_firing_rate_mean: CCTE's Neural Network Formation Assay for Mean Firing Rate, Shafer Lab (AID 2284031; active means hit-call score of the fitted dose curve at least 0.9, where 1 is the maximum; inactive means score below 0.9)
Outline: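 Spike frequency (spikes/recording length, averaged over active electrodes) was recorded on days 5, 7, 9 and 12 and collapsed to AUC; rat cortical cultures received compound continuously over 12 days of network development.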

[15] = CCTE_Shafer_MEA_dev_burst_rate: CCTE's Neural Network Formation Assay for Burst Rate, Shafer Lab (AID 2284042; active means hit-call score of the fitted dose curve at least 0.9, where 1 is the maximum; inactive means score below 0.9)
Outline: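 Cells plated, treated day 0; recorded DIV 5, 7, 9, 12; fed and re-treated DIV 5, 9. Endpoint: bursts per recording time, active-electrode well mean, trapezoidal AUC, fitted in decreasing direction against DMSO baseline.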

[16] = CCTE_Shafer_MEA_dev_burst_duration_mean: CCTE's Neural Network Formation Assay for Mean Burst Duration, Shafer Lab (AID 2284045; active means hit-call score of the fitted dose curve at least 0.9, where 1 is the maximum; inactive means score below 0.9)
Outline: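 Mean single-electrode burst duration (first to last spike), averaged over bursting electrodes per well, then integrated as area-under-curve across recordings at days 5, 7, 9 and 12. Rat cortical cultures on MEAs, compound present from plating, refreshed at feeds.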

[17] = CCTE_Shafer_MEA_dev_inter_network_spike_interval_mean: CCTE's Neural Network Formation Assay for Mean Inter-network Spike Interval, Shafer Lab (AID 2284047; active means hit-call score of the fitted dose curve at least 0.9, where 1 is the maximum; inactive means score below 0.9)
Outline: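 Rat cortical cultures, 1.5 x 10^5 cells/well on 48-well MEA plates; continuous exposure days 0–12, medium and compound refreshed DIV 5, 9. Mean time between consecutive network-spike peaks; AUC across DIV 5/7/9/12; DMSO baseline, negative fitting direction.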

[18] = CCTE_Shafer_MEA_dev_network_spike_number: CCTE's Neural Network Formation Assay for Number of Network Spikes, Shafer Lab (AID 2284048; active means hit-call score of the fitted dose curve at least 0.9, where 1 is the maximum; inactive means score below 0.9;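 further: synchronized bursts across electrodes counted on days 5 7 9 12 and integrated as AUC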)
Outline: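 Number of network spikes (coordinated firing across electrodes) recorded on days 5, 7, 9 and 12 and summarised as area under the curve. Rat cortical cultures on MEA, continuous compound exposure with full medium/treatment exchange at DIV 5 and 9.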

[19] = CCTE_Shafer_MEA_dev_network_spike_peak: CCTE's Neural Network Formation Assay for Mean Number of Electrodes in Network Spike, Shafer Lab (AID 2284049; active means hit-call score of the fitted dose curve at least 0.9, where 1 is the maximum; inactive means score below 0.9)
Outline: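 Rat cortical primary culture, 1.5 x 10^5 cells/well, 48-well MEA (16 electrodes/well). Dosing day 0 through DIV 12, full media/compound exchange DIV 5, 9. AxIS adaptive spike detection; AUC over days 5/7/9/12; loss-of-signal vs DMSO.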

[20] = CCTE_Shafer_MEA_dev_spike_duration_mean: CCTE's Neural Network Formation Assay for Mean Spike Duration, Shafer Lab (AID 2284051; active means hit-call score of the fitted dose curve at least 0.9, where 1 is the maximum; inactive means score below 0.9;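 further: mean network spike duration pooled as area under curve over DIV 5 to 12 recordings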)
Outline: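 Readout is the average length of network spikes, clustered firing across electrodes, summed over DIV 5, 7, 9 and 12 as area under the curve. Neurons from rat cortex developed networks on MEA plates under continuous 12-day exposure.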

[21] = CCTE_Shafer_MEA_dev_network_spike_duration_std: CCTE's Neural Network Formation Assay for Standard Deviation of Network Spike Duration, Shafer Lab (AID 2284052; active means hit-call score of the fitted dose curve at least 0.9, where 1 is the maximum; inactive means score below 0.9;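 further: hits are decreases in network spike duration SD versus DMSO vehicle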)
Outline: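 Read-out is the trapezoidal area-under-the-curve across recordings made on days 5, 7, 9 and 12, fitted in the negative direction against DMSO baseline. Neurons were primary rat cortical cells treated from day 0, with treatment renewed at each feed.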

[22] = CCTE_Shafer_MEA_dev_per_network_spike_spike_number_mean: CCTE's Neural Network Formation Assay for Mean Number of Spikes in a Network Spike, Shafer Lab (AID 2284053; active means hit-call score of the fitted dose curve at least 0.9, where 1 is the maximum; inactive means score below 0.9)
Outline: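 Continuous twelve-day exposure of developing rat cortical networks grown over 16 microelectrodes per well; spontaneous firing is captured at four time points, and the per-network-spike spike number is integrated over development by trapezoidal AUC.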

[23] = CCTE_Shafer_MEA_dev_per_network_spike_spike_percent: CCTE's Neural Network Formation Assay for Percent of Spikes in a Network Spike, Shafer Lab (AID 2284054; active means hit-call score of the fitted dose curve at least 0.9, where 1 is the maximum; inactive means score below 0.9)
Outline: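 Metric: fraction of spikes falling in a 0.05 s window at network-spike peaks. Recordings were made on days 5, 7, 9 and 12 and collapsed by trapezoidal AUC. Cultures were rat cortical neurons on MEA plates, dosed continuously from plating, re-dosed at media changes.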

[24] = CCTE_Shafer_MEA_dev_LDH: CCTE's Lactate Dehydrogenase Assay for Cytotoxicity in the Neural Network Formation Assay, Shafer Lab (AID 2284068);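 further: exposure for twelve days from plating with re-dosing on DIV 5 and 9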
Outline: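 Cytotoxicity companion to network-formation recordings: rat cortical neurons received compound over 12 days of development, re-dosed at DIV 5 and 9 feeds. Viability was inferred from LDH enzyme activity relative to DMSO.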

[25] = CCTE_Shafer_MEA_dev_mutual_information_norm: CCTE's Neural Network Formation Assay for Mutual Information Normalization, Shafer Lab (AID 2284091; active means hit-call score of the fitted dose curve at least 0.9, where 1 is the maximum; inactive means score below 0.9)
Outline: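 Shared information across electrodes, tracked on days 5, 7, 9 and 12 of network development and collapsed as trapezoidal area under the curve. Rat cortical cultures were treated continuously from plating, with treatment renewed at feeds on DIV 5 and 9; DMSO baseline, negative-direction fit.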

[26] = CCTE_Shafer_MEA_dev_correlation_coefficient_mean: CCTE's Neural Network Formation Assay for Mean Correlation Coefficient, Shafer Lab (AID 2284093; active means hit-call score of the fitted dose curve at least 0.9, where 1 is the maximum; inactive means score below 0.9)
Outline: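 Read-out: well-mean correlation coefficient of spike trains between electrode pairs, collapsed over four recording days as trapezoidal area-under-the-curve. Developing rat cortical neuron networks grown on MEAs received test chemical continuously from plating.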

Measured: AC50

O=CC=Cc1ccccc1
active: [9] 83.9 µM | [10] 93.6 µM
inactive: [1] | [2] | [3] | [4] | [5] | [6] | [7] | [8] | [11] | [12] | [13]

CN[C@H]1C[C@@H](N)[C@H](O)[C@@H](O[C@@H]2O[C@H](CO)[C@H](O)[C@@H]3OC4(O[C@H]23)O[C@H](C(N)CO)[C@H](O)[C@H](O)C4O)[C@@H]1O (stereo not given in full)
inactive: [1] | [2] | [3] | [4] | [5] | [6] | [8]

CCC1(c2ccccc2)C(=O)NC(=O)NC1=O
inactive: [1] | [2] | [3] | [4] | [5] | [6] | [7] | [14] | [15] | [16] | [17] | [18] | [19] | [20] | [21] | [22] | [23] | [24] | [25] | [26]
